# Compounds with a hit are over-represented: about 3.6% of the library has one in this group of screens.
# PI5P4K alpha inh: PI5P4K alpha (human) kinase inhibition | P48426 | AID 652105 | hit rate 1.2% among 330,000 | max response, % | PI5P4Kalpha enzyme, ADP-Glo luminescence, 60 min; hits give low values; active = max response of -50% or lower; inconclusive = between -30% and -50%; inactive = -30% or higher; also: value at the top dose of about 77 µM; % is scaled to controls: 0 for no effect and ±100 for the full control effect
# Target sequence (P48426 whole entry, looked up): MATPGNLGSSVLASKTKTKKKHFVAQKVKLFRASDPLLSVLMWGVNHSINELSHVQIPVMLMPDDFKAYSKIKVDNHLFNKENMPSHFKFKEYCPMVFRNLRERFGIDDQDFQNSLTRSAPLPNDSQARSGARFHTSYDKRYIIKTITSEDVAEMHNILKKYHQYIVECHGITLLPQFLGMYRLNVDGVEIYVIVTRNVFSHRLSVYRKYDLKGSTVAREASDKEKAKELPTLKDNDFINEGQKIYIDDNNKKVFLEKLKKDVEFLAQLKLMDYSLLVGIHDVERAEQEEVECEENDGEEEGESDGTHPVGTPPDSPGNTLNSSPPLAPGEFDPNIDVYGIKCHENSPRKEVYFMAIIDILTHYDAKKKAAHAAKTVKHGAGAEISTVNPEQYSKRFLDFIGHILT
#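 Single end-point luminescence (ADP-Glo) quantified ADP from PI5P4Kalpha turnover; ATP 5 microM final, 1 h at RT, 0.1% CHAPS and 0.28 mM EGTA in HEPES pH 7.4.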
# Rango-impB inh: Rango-importin beta binding inhibition; Rango CFP/YFP FRET sensor + importin beta, 45 min; hit rate 0.031% among 340,000; Potency, µM (titrated, usually from 92.2 µM), for the others: at the highest dose inhibition of complex formation; Q14974; calls by dose curve;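 also: potency is read from the fitted curve at half-maximal effect; 0% = DMSO wells and 100% = buffer wells lacking importin beta; nearly all actives have a fitted effect of over 15% in size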
#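 Inhibition scored from the CFP 486 nm/YFP 530 nm FRET ratio 45 min after adding 0.125 microM importin beta to 50 nM Rango biosensor preincubated 5 min with compound (room temperature, PBS with DTT, Tween-20, BSA). No-importin wells as positive control.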
# PLK1 PBD inh: inhibitors of human PLK1 polo-box domain binding; Plk1 PBD binding of FITC phosphopeptide, fluorescence polarization; Potency, µM, inactives show max response, negative = inhibition, hits mostly inhibitors; hit rate 2.8% among 360,000; P53350; also: potency is read from the fitted curve at half-maximal effect; series mostly up to about 57 µM; % is scaled to controls: 0 for no effect and ±100 for the full control effect; nearly all actives have a fitted effect of over 65% in size
# Rango release inh: inhibition of RanGTP-driven Rango-importin beta dissociation; O95149+P62826; Biochemical FRET Rango-importin beta, RanGTP-induced dissociation; Potency, µM (titrated, usually from 46.1 µM), without a hit: at the top dose activity change, negative = inhibition; hit rate 0.071% among 340,000; AID 540253; calls by dose curve; also: potency is read from the fitted curve at half-maximal effect; % of control where 0% means no effect; nearly all actives have a fitted effect of over 45% in size
#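 Compounds preincubate 5 min with complex of recombinant Rango and importin beta in PBS with 1 mM DTT. Ran (0.6 uM) loaded with 2 mM GTP plus 0.2 uM RCC1 starts dissociation; FRET is recorded 45 min later.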
# GCN5L2 inh: GCN5L2 (KAT2A) acetyltransferase inhibition; Q92830; GCN5L2 HAT assay, ThioGlo1 CoA-SH fluorescence; AID 504327; hit rate 0.21% among 390,000; Potency, µM (titrated, usually from 58.9 µM), without a hit: at the highest dose activity change, negative = inhibition, most hits filed as inhibitors; also: potency is read from the fitted curve at half-maximal effect; % is scaled to controls: 0 for no effect and ±100 for the full control effect
#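 Titration-based screen in which CoA formation is detected via maleimide probe ThioGlo1 (50uM) turning fluorescent on thiol reaction; substrates H3(1-25) 75uM and acetyl-CoA 70uM, GCN5L2 20nM, 20 min incubation at room temperature.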
# VDR inhibitor: vitamin D3 receptor (human) inhibition | P11473 | VDR-SRC2-3 peptide fluorescence polarization, 2 h | Potency, µM, without a hit: max response, negative = inhibition, most hits filed as inhibitors | hit rate 0.93% among 400,000 | AID 504847; also: potency is read from the fitted curve at half-maximal effect; % is scaled to controls: 0 for no effect and ±100 for the full control effect
#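 Compounds are added to VDR with labelled SRC2-3 coactivator peptide and held 2 h at room temperature. Inhibition of the VDR–peptide interaction is then read as a change in fluorescence polarization.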
# * = called active by the depositor; ? = inconclusive; nt = no result given. Unless noted, calls follow the shape of the dose curve; as a rule, active = well fitted curve in the direction sought with a large enough effect; inconclusive = small, poorly fitted or top-dose-only effect, or another doubt; inactive = no such curve, though single readings can be large; an effect the other way counts as inactive or inconclusive.
SMILES,PI5P4K alpha inh,Rango-impB inh,PLK1 PBD inh,Rango release inh,GCN5L2 inh,VDR inhibitor
COc1ccccc1NC(=O)c1sc2nc(-c3cc4cc(Cl)ccc4oc3=O)[nH]c(=O)c2c1C,nt,nt,nt,nt,2%,-9%
CC(C)(C)c1ccc(CS(=O)(=O)CC(O)CN2CCCC2=O)cc1 (stereo unspecified),-1,8%,34µM*,20%,-2%,-17%
COc1c(/C=C2\SC(=Nc3ccccc3Cl)NC2=O)cccc1[N+](=O)[O-],-72*,7%,?,-14%,?,-17%
O=C1NN(c2ccccc2)C(=O)C1=Cc1ccccc1,-8,nt,11µM*,nt,nt,nt
CCCCn1c(=O)c2oc3ccccc3c2n(CC(=O)Nc2cc(C)ccc2C)c1=O,nt,nt,nt,nt,-3%,16%
Cc1ncc([N+](=O)[O-])n1CCOC(=O)NC(NCc1ccccc1)C(Cl)(Cl)Cl (stereo unspecified),-1,-3%,-4%,0%,-1%,0%
CC(=O)Nc1ccc(S(=O)(=O)N2CCC(n3c(C(F)(F)F)nc4cccnc43)CC2)cc1,nt,nt,nt,nt,-2%,8%
COCCN1C(=O)c2[nH]nc(-c3ccccc3O)c2C1c1ccc(OCc2ccccc2)c(OC)c1 (stereo unspecified),nt,nt,nt,nt,-11%,0%
O=[N+]([O-])c1ccccc1S(=O)(=O)N1CCN(c2nc(-c3cccs3)nc3ccccc23)CC1,nt,nt,nt,nt,nt,-5%
CCOC(=O)C1=C(N)OC2=C(C(=O)CC(C)(C)C2)C1c1ccoc1 (stereo unspecified),-17,-1%,21µM*,1%,-7%,-1%
CCc1ccc(-c2nc(SCC(=O)NCC3CCCO3)c(-c3ccc(F)cc3)[nH]2)cc1 (stereo unspecified),nt,nt,nt,nt,1%,-5%
O=C(CCN1C(=O)S/C(=C\c2ccccc2)C1=O)N1CCCCC1,-3,-2%,-8%,-23%,-6%,-9%
COc1ccc(CC(=O)N2CCN(C(=O)Cc3ccc(OC)cc3)CC2)cc1,-13,4%,?,0%,5%,-8%
CN1CCN(C(c2ccc(C(F)(F)F)cc2)c2cc(Cl)c3cccnc3c2O)CC1 (stereo unspecified),nt,nt,nt,nt,-7%,nt
CSc1ccc(-c2ccco2)nn1,-14,?,-9%,-7%,-7%,-15%
Cc1c(C)c2cc(Cl)c(O)c(CN(C)C)c2oc1=O,nt,?,-9%,?,22µM*,-5%
CCC(C(=O)Nc1nc(C)cs1)c1ccccc1 (stereo unspecified),-16,0%,27µM*,22%,-2%,?
CC1(C)CC(N2CCN(c3ccccc3)CC2)=CC(=[N+]2CCCC2)C1,nt,1%,3%,-1%,-6%,0%
Brc1cc2c(cc1Br)OCCOCCOCCOCCO2,?,-1%,4.2µM*,-10%,1%,28µM*
O=C1C=CC(=O)N1Cc1ccncc1,10,?,-12%,-16%,nt,-12%
Cc1oc2c(c(C)cc3oc(=O)c(CC(=O)NCc4ccc(F)cc4)c(C)c32)c1C,nt,nt,nt,nt,-6%,6%
CC(C)CC1=C/C(=C/c2ccc(-c3ccccc3)o2)C(=O)O1,-68*,?,11µM*,?,?,?
O=S(=O)(c1ccc(=S)[nH]c1)N1CCN(Cc2ccccc2)CC1,6,-5%,?,1%,1%,79µM*
O=C(/C=C/c1cccc(Br)c1)Nc1nn[nH]n1,-69*,-3%,-1%,-1%,0%,-10%
O=C1CCCN1CC(O)CS(=O)(=O)Cc1ccc(Cl)cc1 (stereo unspecified),-3,1%,8%,11%,nt,-2%
SMILES,PI5P4K alpha inh,Rango-impB inh,PLK1 PBD inh,Rango release inh,GCN5L2 inh,VDR inhibitor
COc1ccc(/C=C/C(=O)Nc2ccc3nc(N4CCC(C)CC4)cc(C)c3c2)cc1OC,nt,nt,nt,nt,-16%,-19%
Cc1ccc2cccc(NC(=O)c3ccc(-c4cccc(Cl)c4Cl)o3)c2n1,nt,nt,nt,nt,0%,-2%
CCSc1ncc(Cl)c(C(=O)Nc2ccc(S(=O)(=O)Nc3ncccn3)cc2)n1,1,0%,-6%,?,-6%,-7%
CCCCNC(=O)C1CCC(Cn2c(=O)c3sccc3n(Cc3ccccc3)c2=O)CC1 (stereo unspecified),nt,nt,nt,nt,-5%,3%
O=C1NN(c2cccc(Br)c2)C(=O)/C1=C\c1ccccc1,-21,?,1.5µM*,27%,-5%,?
CCCC12CN3CC(C)(CN(C1)C3c1ccco1)C2=O (stereo unspecified),-7,1%,19µM*,2%,-2%,?
COC1(C(F)(F)F)NC(=O)N(c2ccc(F)cc2)C1=O (stereo unspecified),nt,nt,nt,nt,-5%,13%
Cc1cc2oc(=O)cc(CN3CCCC3)c2cc1Cl,-13,nt,-11%,nt,nt,nt
O=C(Cc1cc(=O)oc2cc(O)ccc12)NC(Cc1ccc(Cl)cc1)C(=O)O (stereo unspecified),-25,?,30µM*,?,28µM*,?
Nc1ccc(C(=O)Nc2cccc(NC(=O)c3ccc(N)cc3)c2)cc1,-2,-1%,27µM*,3%,-2%,?
Cc1ccc(NC(=S)N(CCCN2CCOCC2)Cc2cccs2)c(C)c1,-12,0%,19µM*,-4%,2%,-3%
CCCC(=O)Nc1ccc(NC(=O)c2ccccc2OC)cn1,4,0%,-1%,-6%,2.2µM*,7%
Cc1cccc(CC(=O)NCC(=O)NCc2cc(=O)n(C)c(=O)n2C)c1,?,0%,3µM*,6%,2%,?
Cc1cc(C)cc(-n2ncc3c2CCCC3NC(=O)CN2CCCC2=O)c1 (stereo unspecified),3,-6%,30µM*,-3%,1%,?
CSc1ccc(CCNc2ncnc3onc(C)c23)cc1,nt,nt,nt,nt,-6%,7%
CCCCCCCCn1c2c(c(=N)c3ccccc31)CCC2,1,-2%,-5%,0%,-6%,-14%
COc1cccc(/C=C2\CCC(C3CCCC3)C2=O)c1 (stereo unspecified),6,0%,-13%,-4%,-22%,-1%
COc1cc(/C=C2/C(=O)CNC2=O)ccc1O,-56*,5%,29%,-1%,-22%,0%
C=CCNc1nc(NCc2ccc(NC(C)=O)cc2)c2sc(-c3ccccc3)cc2n1,?,nt,-3%,nt,nt,nt
Cn1c(CNC(=O)CNC(=O)c2cccc(Cl)c2)cc(=O)n(C)c1=O,-2,-2%,-1%,26%,-7%,7%
N=C1/C(=C\c2ccc(-c3ccc(C(=O)O)cc3)o2)C(=O)N=C2SC=C(c3ccccc3)N12,-70*,?,?,?,-2%,-8%
COc1cccc(C(C)NC(=O)Cc2cccs2)c1 (stereo unspecified),1,4%,21µM*,-8%,-5%,?
CCn1nc(C)c(Br)c1C(=O)Sc1ccccc1Cl,24,?,13µM*,-8%,-3%,?
CCOC1=C/C(=C/c2c(N)n3oc(C)cc3nc2=O)C=CC1=O,nt,nt,nt,nt,-6%,nt
COc1ccc(CCNC(=O)COc2ccc([N+](=O)[O-])cc2)cc1,-19,0%,19µM*,0%,2%,28µM*

# Source: PubChem
